Screens from PubChem BioAssay.
PLK1 PBD block: inhibitors of human PLK1 polo-box domain binding; Plk1 PBD binding of FITC phosphopeptide, fluorescence polarization; Potency, µM, for the others: max response, negative = inhibition, actives largely listed as inhibitors; 360,000 tested, 2.8% active; AID 720504; further: potency means the concentration at half of the fitted maximal effect; series mostly up to about 57 µM; on the % scale 0 is the no-effect control and ±100 the full control effect; nearly all actives have a fitted effect of over 65% in size
HP1b binding inh: HP1-beta chromodomain-methylated histone interaction inhibition; P83916; AlphaScreen HP1-beta / biotin-H3K9me3 peptide binding; Potency, µM (top dose mostly 114 µM), without a hit: at the top dose activity change, negative = inhibition, usual class: inhibitors; 390,000 tested, 0.56% active; further: potency means the concentration at half of the fitted maximal effect; nearly all actives have a fitted effect of over 70% in size
Target sequence (P83916 whole entry, looked up): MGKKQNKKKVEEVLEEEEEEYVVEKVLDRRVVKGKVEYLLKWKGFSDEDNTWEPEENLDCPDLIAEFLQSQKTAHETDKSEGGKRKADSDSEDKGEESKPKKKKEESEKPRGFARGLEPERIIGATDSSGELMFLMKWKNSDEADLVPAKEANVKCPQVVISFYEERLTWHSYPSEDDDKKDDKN
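Compound inhibition of the preformed complex between 50 nM HP1-beta and 50 nM biotinylated H3K9me3 peptide was read by AlphaScreen. Buffer was PBS pH 7.4 with 0.01% Tween-20. Incubations ran 30 min at room temperature, with 10 ug/mL donor/acceptor beads.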
PI5P4K alpha inh: blocks human PI5P4K alpha kinase activity; PI5P4Kalpha enzyme, ADP-Glo luminescence, 60 min; stronger effect = lower value; P48426; max response, %; 330,000 tested, 1.2% active; active means max response of -50% or lower; inconclusive means between -30% and -50%; inactive means -30% or higher; further: value at the top dose of about 77 µM; on the % scale 0 is the no-effect control and ±100 the full control effect
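Compounds were pin-transferred onto PI5P4Kalpha and substrate in HEPES pH 7.4 buffer with EGTA, CHAPS and 5% DMSO. ATP (5 microM final) started the reaction, which ran 60 minutes at room temperature before ADP-Glo detection.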
JMJD2A Tudor inh: blocks the human JMJD2A Tudor domain; O75164; AlphaScreen JMJD2A-Tudor / H3K4me3 peptide binding; Potency, µM (titrated, usually from 114 µM), for the others: at the top dose activity change, negative = inhibition, most hits filed as inhibitors; 390,000 tested, 4.4% active; AID 504339; further: potency means the concentration at half of the fitted maximal effect; on the % scale 0 is the no-effect control and ±100 the full control effect; nearly all actives have a fitted effect of over 50% in size
BAZ2B block: BAZ2B (human) inhibition; AID 504333; Potency, µM (highest dose often 114 µM), for the others: top-dose activity change, negative = inhibition, most hits filed as inhibitors; AlphaScreen BAZ2B-H3K14Ac peptide displacement; 360,000 tested, 4.4% active; further: potency means the concentration at half of the fitted maximal effect; on the % scale 0 is the no-effect control and ±100 the full control effect; nearly all actives have a fitted effect of over 60% in size
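Protein-peptide AlphaScreen: BAZ2B 50 nM, b-H3K14Ac 50 nM, 1x PBS pH 7.4 + 0.01% Tween-20. Preincubation 30 min RT; cpd 30 min RT (top 110 uM); beads 20 min RT, light-protected.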
G9a inh: G9a (human) methyltransferase inhibition. Q96KQ7. G9a H3K9 monomethylation, AlphaScreen, 2 h. Potency, µM (top dose mostly 102 µM), for inactives: top-dose activity, negative = inhibition, hits mostly inhibitors. 350,000 tested, 8.8% active; further: potency means the concentration at half of the fitted maximal effect; on the % scale 0 is the no-effect control and ±100 the full control effect; nearly all actives have a fitted effect of over 75% in size
Target sequence (Q96KQ7 913-1193 limits assumed): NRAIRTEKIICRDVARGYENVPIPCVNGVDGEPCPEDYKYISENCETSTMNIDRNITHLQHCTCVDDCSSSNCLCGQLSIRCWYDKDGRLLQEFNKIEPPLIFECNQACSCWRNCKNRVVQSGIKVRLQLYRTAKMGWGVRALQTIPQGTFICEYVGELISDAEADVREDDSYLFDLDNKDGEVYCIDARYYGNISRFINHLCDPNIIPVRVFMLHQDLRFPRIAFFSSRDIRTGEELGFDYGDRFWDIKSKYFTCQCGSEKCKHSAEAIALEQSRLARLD
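Step 1: enzyme (final 20 nM) with compound, 15 min RT. Step 2: substrate peptide 500 nM and SAM 20 uM, 2 h RT. Step 3: anti-H3K9me1 antibody and AlphaScreen beads, 10 min, then plate read.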
An asterisk follows results filed as active; u = inconclusive; x = no result given; ! = not confirmed by another sample; [ ] = remark or other dose. In the library only some 12% were active in any assay of this set; here they are far more common. Unless noted, the call rests on the fitted dose curve; in most records, active means well fitted curve in the direction sought with a large enough effect; inconclusive means small, poorly fitted or top-dose-only effect, or another doubt; inactive means no such curve, though single readings can be large; an effect the other way counts as inactive or inconclusive.

SMILES | PLK1 PBD block | HP1b binding inh | PI5P4K alpha inh | JMJD2A Tudor inh | BAZ2B block | G9a inh
Cc1ccc(-c2nc3cnccn3c2Nc2ccc3c(c2)OCO3)o1 | -19% | -17% | -1 | u | 50µM* | 32µM*
C/C(=N\N(c1ccccc1)c1ccccc1)c1ccc(O)cc1 | 3% | u | 27 | 40µM* | 50µM* | 79µM*
COc1ccc(CCN(Cc2cccs2)S(=O)(=O)c2ccc(-n3cnnn3)c(OC)c2)cc1OC | -6% | 33% | x | -20% | 3% | -2%[12.7 µM]
Cc1sc(-c2ccccn2)nc1OC(=O)c1ccc(F)cc1F | -11% | 30% | 1 | -7% | 79µM* | 10µM*
CCN(CC)c1ccc(C(=O)NN)cc1 | -10% | 9% | 0 | -29% | -37% | 19%[59 µM]
Nc1n[nH]c(C2CC2)c1N=Nc1ccc(Cl)cc1 | -3% | -16% | 21 | 45µM* | u | 50µM*
Cc1ccccc1NS(=O)(=O)c1nnc(NC(=O)c2ccccc2C)s1 | -1% | 25% | 4 | u | 28µM*! | -39%[59 µM]
Cn1c(CN2CCOCC2)nnc1SCC(=O)Nc1cccc(C(F)(F)F)c1 | -6% | 11% | 4 | -10% | 1% | -13%[59 µM]
O=C(NCCN1CCCC1)c1ccc(Cn2c(=S)[nH]c3cc4c(cc3c2=O)OCO4)cc1 | -12% | 20% | x | 40µM* | -34% | u
O=C(CSCc1ccc(F)cc1)Nc1ccc(N2CCOCC2)cc1N1CCOCC1 | 4% | 15% | 6 | -24% | -38% | -1%[12.7 µM]
O=C(Nc1ccccc1C(F)(F)F)c1ncn[nH]1 | 4% | 25% | -3 | 7.9µM* | 14µM* | x
Cc1ccc(-c2n[nH]c(=S)nc2-c2ccc(C)cc2)cc1 | -52% | -15% | -25 | u | -36% | u
CCCCCc1cc(=O)oc2c(C(CCN3CCCC3)c3ccc4c(c3)OCO4)c(OC)cc(OC)c12 (stereo unspecified) | x | -34% | x | 50µM* | x | x
COc1ccc(CCC(=O)N2CCN(S(=O)(=O)c3cccc(Cl)c3)CC2)cc1 | -9% | 32% | 1 | -14% | 12% | -3%[12.7 µM]
O=S(=O)(c1ccccc1)N1N=C(c2ccccc2)CC1c1ccccc1 (stereo unspecified) | -9% | 19% | -11 | -11% | 5% | -19%
COC(=O)[C@H](CCSC)NC(=O)Cn1cc(C)c(=O)[nH]c1=O | -1% | 41% | -1 | -17% | x | x
CC1=CC(=O)C=C(C)C1=NOC(=O)/C=C\c1ccccc1 | 1.3µM* | 1% | -23 | -23% | -2% | -8%[59 µM]
COc1cc(C(=O)c2ccccc2)c([N+](=O)[O-])cc1OC | -6% | 4% | 1 | -22% | -23% | 4%
Cc1ccc(C(=O)Nc2nnc(CC(=O)N/N=C/c3ccncc3)s2)cc1 | -30% | 23% | u | u | u | 35µM*
Cc1ccccc1CSc1ncc(CO)n1Cc1ccc(F)cc1 | x | 7%[57 µM] | x | -21% | u | 4%[59 µM]
CCNC(=S)N/N=C/c1cn(Cc2ccc(F)cc2)c2ccccc12 | 0% | -11% | 13 | u | u | 8%[59 µM]
COc1ccccc1C(=O)Nc1cc2c(cc1C(=O)O)OCCCO2 | -5% | 16% | -9 | -12% | 7% | 2%[59 µM]
Cc1cccc(N2CCN(C(=O)Cc3cn(C)c4ccccc34)CC2)c1C | 12µM* | u | -13 | 18µM* | u | 50µM*
O=C(C1CCN(Cc2ccc(OCc3ccccc3)cc2)CC1)N1CCCC1 | -2% | u | x | 1.6µM* | 79µM* | 14µM*
CCOC(=O)c1nc2ccccc2s1 | -2% | 31% | 1 | 12% | 10% | 10%[59 µM]
Cc1cc2oc(=O)cc(CN3CCN(Cc4ccccc4)CC3)c2cc1Cl | -17% | 12% | 0 | -8%[11.4 µM] | -31% | -20%[59 µM]
CC1CCN(S(=O)(=O)c2ccc3nc(Nc4cccc(F)c4)ccc3c2)CC1 | x | 85% | x | 31% | 26% | 25%[59 µM]
Cc1ccc2c(c1)-c1nc(-c3ccc4c(c3)NC(=O)CO4)cc(-c3ccc(Cl)cc3)c1CO2 | x | 34% | x | 0% | -16% | 2%[59 µM]
